“And” between values parts separate entries of the source, which are not always exact repeats. Identical values can stand only once. Records with an inconclusive call do not appear. The source made the active and inactive calls. Calls follow the shape of the dose curve; as a rule, active = well fitted inhibition curve with a large enough effect; inconclusive = small, poorly fitted or top-dose-only effect; inactive = flat fitted curve, though single readings scatter. *1 amine or outer side, *2 acyl side, *3 side chain or, on linkers, in order; H or OH if unused. Where a SMILES comes first, the peptide text is derived from it. Bridges are numbered along the chain shown (N, C = ends). [ ]: non-standard residue; d: D form. The star is where a group is joined. X5 = NC1=N[C@@H]([C@H](N[*:1])C(=O)[*:2])C[C@H](O)N1; ΔAla(Z-3-ureido) = NC(=O)N/C=C(\N)C(=O)O; β3hOrn = NCCC[C@H](N)CC(=O)*; Dap = NC[C@H](N)C(=O)O
What was measured:
[1] = Drug repurposing screens with cells derived from glioblastoma tumor samples (AID 1345199); conditions: GBM patient neurospheres viability, ATP luminescence, 48 h; also: nearly all actives have a fitted effect of over 40% in size
Procedure, shortened: (§1)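 Primary testing used CD133+ neurospheres from four GBM patients, seven concentrations, 48 h exposure and ATP-based viability; confirmation added three slower-growing patient lines.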

astro = control astrocytes; experiment: as above; conditions: viability, ATP luminescence, 48 h; series mostly up to 45.9 µM
Procedure, shortened: as §1

[2] = at 45.9 µM (top of the series), tumour line B
[3] = at 45.9 µM (top of the series), tumour line D
[4] = at 46 µM (top of the series), tumour line A
[5] = at 46.1 µM (top of the series), tumour line C
[6] = at 20 µM (top of the series), tumour line C
[7] = at 21.2 µM (top of the series), tumour line B
[8] = at 21.2 µM (top of the series), tumour line D
[9] = at 21.3 µM (top of the series), tumour line A
% is scaled to controls: 0 for no effect and ±100 for the full control effect; potency is read from the fitted curve at half-maximal effect.

CC/C(=C(/CC)c1ccc(OP(=O)(O)O)cc1)c1ccc(OP(=O)(O)O)cc1
inactive: activity, negative = cell killing [1, 2] -16% | activity, negative = cell killing [1, 3] -11.4% | activity, negative = cell killing [1, 4] -22.6% | activity, negative = cell killing [1, 5] -17.3% | Potency (astro)

CN[C@@H]1[C@H](O[C@H]2[C@H](O[C@H]3[C@H](O)[C@@H](O)[C@H](N=C(N)N)[C@@H](O)[C@@H]3N=C(N)N)O[C@@H](C)[C@]2(O)CO)O[C@@H](CO)[C@H](O)[C@H]1O
inactive: activity, negative = cell killing [1, 2] -12.7% | activity, negative = cell killing [1, 3] -12.4% | activity, negative = cell killing [1, 4] -5.62% | activity, negative = cell killing [1, 5] -12.6% | Potency (astro)

COc1ccc(C(=O)CCC(=O)O)c2ccccc12
inactive: activity, negative = cell killing [1, 2] 0.841% | activity, negative = cell killing [1, 3] 1.24% | activity, negative = cell killing [1, 4] -50.8% | activity, negative = cell killing [1, 5] -26.3% | Potency (astro)

CC(=O)N=c1sc(S(N)(=O)=O)nn1C
inactive: activity, negative = cell killing [1, 6] -7.38% | activity, negative = cell killing [1, 7] -5.71% | activity, negative = cell killing [1, 8] -24.8% | activity, negative = cell killing [1, 9] -18.1% | Potency (astro)

CC1(O)CCC(C(C)(C)O)CC1 (stereo not given)
inactive: activity, negative = cell killing [1, 2] -1.19% | activity, negative = cell killing [1, 3] -26.4% | activity, negative = cell killing [1, 4] -16.9% | activity, negative = cell killing [1, 5] 9.01% | Potency (astro)

CC(C)NCC(O)COc1ccccc1-n1cccc1 (stereo not given)
active: Potency ([1]; tumour line C) 25.9 µM
inactive: activity, negative = cell killing [1, 2] -14.4% | activity, negative = cell killing [1, 3] -7.4% | activity, negative = cell killing [1, 4] 15.7% | Potency (astro)

C=CC1=C(C(=O)O)N2C(=O)[C@@H](NC(=O)/C(=N\O)c3csc(N)n3)[C@H]2SC1 (stereo in doubt)
inactive: activity, negative = cell killing [1, 2] 5.66% and -6.14% | activity, negative = cell killing [1, 3] -12.1% and -17.4% | activity, negative = cell killing [1, 4] -18.5% | activity, negative = cell killing [1, 5] 20.4% and -9.47% | Potency (astro)

CCOC(=O)Oc1c(OC)cc(C(=O)O[C@@H]2C[C@@H]3CN4CCc5c([nH]c6cc(OC)ccc56)[C@H]4C[C@@H]3[C@H](C(=O)OC)[C@H]2OC)cc1OC
inactive: activity, negative = cell killing [1, 6] -3.41% | activity, negative = cell killing [1, 7] -4.13% | activity, negative = cell killing [1, 8] -4.51% | Potency (astro)
active: Potency ([1]; tumour line A) 5.62 µM

CO/N=C(\C(=O)N[C@@H]1C(=O)N2C(C(=O)O)=C(C[N+]3(C)CCCC3)CS[C@H]12)c1csc(N)n1
inactive: activity, negative = cell killing [1, 2] -2.14% | activity, negative = cell killing [1, 3] 5.4% | activity, negative = cell killing [1, 4] -4.98% | activity, negative = cell killing [1, 5] -21.1% | Potency (astro)

CC[C@@H]1/C=C(\C)C[C@H](C)C[C@H](OC)[C@H]2O[C@@](O)(C(=O)C(=O)N3CCCC[C@H]3C(=O)O[C@H](/C(C)=C/[C@@H]3CC[C@@H](Cl)[C@H](OC)C3)[C@H](C)[C@@H](O)CC1=O)[C@H](C)C[C@@H]2OC
inactive: activity, negative = cell killing [1, 2] -7.85% | activity, negative = cell killing [1, 3] -16.3% | activity, negative = cell killing [1, 4] -14.1% | activity, negative = cell killing [1, 5] -18.5% | Potency (astro)

CCCOc1cc(N)ccc1C(=O)OCCN(CC)CC
inactive: activity, negative = cell killing [1, 6] 3.99% | activity, negative = cell killing [1, 7] -3.15% | activity, negative = cell killing [1, 8] -24.1% | activity, negative = cell killing [1, 9] 3.16% | Potency (astro)

CCC(C(=O)NC(N)=O)c1ccccc1 (stereo not given)
inactive: activity, negative = cell killing [1, 2] -5.95% | activity, negative = cell killing [1, 3] -2.75% | activity, negative = cell killing [1, 4] -8.52% | activity, negative = cell killing [1, 5] -14.2% | Potency (astro)

CC1(C)[C@@H]2CC[C@@]1(C)[C@H](OC(=O)CSC#N)C2
inactive: activity, negative = cell killing [1, 2] -7.75% | activity, negative = cell killing [1, 3] -12% | activity, negative = cell killing [1, 5] 23.1% | Potency (astro)
active: Potency ([1]; tumour line A) 35.5 µM

Cc1c(O)c(=O)ccn1C
inactive: activity, negative = cell killing [1, 2] -9.32% | activity, negative = cell killing [1, 3] -8.06% | activity, negative = cell killing [1, 4] -29.8% | activity, negative = cell killing [1, 5] -25.3% | Potency (astro)

CC1CS(=O)(=O)CCN1/N=C/c1ccc([N+](=O)[O-])o1 (stereo not given)
inactive: activity, negative = cell killing [1, 6] -27.2% | activity, negative = cell killing [1, 7] -10% | activity, negative = cell killing [1, 8] -29.2% | activity, negative = cell killing [1, 9] -23% | Potency (astro)

O=C(Cc1cccs1)N[C@@H]1C(=O)N2C(C(=O)[O-])=C(C[n+]3ccccc3)CS[C@H]12
inactive: activity, negative = cell killing [1, 2] -13.3% | activity, negative = cell killing [1, 3] 8.29% | activity, negative = cell killing [1, 4] -29.7% | activity, negative = cell killing [1, 5] -10.2% | Potency (astro)

NCCCC[C@H](N)C(=O)O
inactive: activity, negative = cell killing [1, 2] -13.6% | activity, negative = cell killing [1, 3] 9.14% | activity, negative = cell killing [1, 4] -18.9% | activity, negative = cell killing [1, 5] 9.67% | Potency (astro)

OC1OC[C@@H](O)[C@H](O)[C@@H]1O (stereo not given in full)
inactive: activity, negative = cell killing [1, 2] -0.633% | activity, negative = cell killing [1, 3] 10.5% | activity, negative = cell killing [1, 4] -6.9% | activity, negative = cell killing [1, 5] 14.5% | Potency (astro)

CC1(C)S[C@@H]2[C@H](N3C(=O)C(c4ccccc4)NC3(C)C)C(=O)N2[C@H]1C(=O)O (stereo not given in full)
inactive: activity, negative = cell killing [1, 2] -8.88% | activity, negative = cell killing [1, 3] -1.4% | activity, negative = cell killing [1, 4] -5.42% | activity, negative = cell killing [1, 5] -5.2% | Potency (astro)

NCCC[C@H](N)CC(=O)N[C@H]1CNC(=O)[C@H]([C@H]2C[C@H](O)NC(N)=N2)NC(=O)/C(=C/NC(N)=O)NC(=O)[C@H](CO)NC(=O)[C@H](CO)NC1=O (β3hOrn-[Dap]SS[ΔAla(Z-3-ureido)][X5]; lactam 1-C)
inactive: activity, negative = cell killing [1, 2] -0.927% | activity, negative = cell killing [1, 3] -12.2% | activity, negative = cell killing [1, 4] -14.8% | activity, negative = cell killing [1, 5] -14% | Potency (astro)

O=C(O)CCC/C=C\C[C@@H]1[C@@H](/C=C/[C@@H](O)COc2cccc(C(F)(F)F)c2)[C@H](O)C[C@@H]1O
inactive: activity, negative = cell killing [1, 2] -0.927% | activity, negative = cell killing [1, 3] 2.71% | activity, negative = cell killing [1, 4] -17.8% | activity, negative = cell killing [1, 5] 3.43% | Potency (astro)
